# Measurements reported in PubChem BioAssay.
# Activity calls are given as the source filed them.
# Experiments:
# [1] = system: PRMT1 (protein arginine N-methyltransferase 1); experiment: PRMT1 binders on small-molecule microarrays, primary screen, biochemical, small-molecule microarray, 635 nm fluorescence (AID 1088); conditions: small-molecule microarray binding, higher = more signal;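 also: binding of Prmt1 protein to compounds spotted on small-molecule microarray slides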
# [2] = yeast growth modulation, basal conditions, primary screen, YJM789 clinical isolate, OD600, 24 h (AID 1089);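 also: growth of clinical yeast isolate S. cerevisiae YJM 789 seeded 1000 cells per well; test concentration not given here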; conditions: S. cerevisiae YJM789 growth, higher = more signal, called active from +8 up or from −8 down
# [3] = fission yeast growth modulation, primary screen, strain 972, OD600, 24 h, no modulator (AID 1090);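 also: basal condition with compound alone and no growth modifier present; test concentration not given here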; conditions: S. pombe 972 growth, higher = more signal, called active from +8 up or from −8 down
# [4] = S. cerevisiae growth modulation with rapamycin, primary screen, strain BY4716, OD600, 96 h (AID 1091); conditions: higher = more signal, called active from +8 up or from −8 down; also: test concentration not given here
# [5] = biological target: Torsin-1A-interacting protein 2 (Homo sapiens) (UniProt Q8NFQ8); experiment: LULL1 binders on small-molecule microarray, primary screen, cell lysate, human LULL1 lysate, 635/667 nm fluorescence (AID 1092); conditions: hLULL1 lysate binding, 635 nm fluorescence, higher = more signal;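 also: probe is lysate of COS7 cells overexpressing human LULL1; score merges per-feature 667 nm fluorescence with signal-to-noise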
# Chain of Torsin-1A-interacting protein 2 (Homo sapiens) (Q8NFQ8 whole entry, looked up): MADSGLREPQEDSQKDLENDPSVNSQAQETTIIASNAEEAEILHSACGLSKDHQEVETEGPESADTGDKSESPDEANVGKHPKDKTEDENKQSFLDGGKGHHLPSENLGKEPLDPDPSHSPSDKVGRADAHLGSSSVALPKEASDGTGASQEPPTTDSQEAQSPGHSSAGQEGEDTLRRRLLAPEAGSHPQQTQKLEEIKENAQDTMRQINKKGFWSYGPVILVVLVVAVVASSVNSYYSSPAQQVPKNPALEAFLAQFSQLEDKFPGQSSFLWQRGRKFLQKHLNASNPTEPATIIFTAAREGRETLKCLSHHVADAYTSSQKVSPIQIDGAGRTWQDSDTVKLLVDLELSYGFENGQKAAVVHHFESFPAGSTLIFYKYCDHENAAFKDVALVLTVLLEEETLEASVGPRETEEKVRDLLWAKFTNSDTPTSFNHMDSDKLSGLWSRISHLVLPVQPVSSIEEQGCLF
# [6] = E. coli growth modulation, two-sided OD650, primary screen, E. coli filamentation project, strain DRC41, 24 h (AID 1093); conditions: OD650, 24 h, higher = more signal, called active from +8 up or from −8 down;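 also: MC1000 strain lacking acrAB efflux and sulA so SOS filamentation is blocked; test concentration not given here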
# [7] = small-molecule microarray binders of probe aLefty2, primary screen, biochemical, biotinylated probe, 635/667 nm fluorescence (AID 1094); conditions: higher = more signal;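 also: score merges spot fluorescence near 667 nm with spot signal-to-noise ratio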
# [8] = system: Noggin (protein binding on small-molecule microarray); experiment: Noggin binders on small-molecule microarray, primary screen, biochemical, 635/667 nm fluorescence (AID 1095); conditions: 635 nm fluorescence, higher = more signal;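 also: score merges 667 nm feature fluorescence with signal to noise over triplicate slides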
# [9] = biological target: Neurogenic locus notch homolog protein 3 (Homo sapiens) (UniProt Q9UM47); experiment: NOTCH3 binders on small-molecule microarray, primary screen, biochemical, 635/667 nm fluorescence (AID 1096); conditions: NOTCH3 binding, 635 nm fluorescence, higher = more signal
# Chain of Neurogenic locus notch homolog protein 3 (Homo sapiens) (Q9UM47 whole entry, looked up): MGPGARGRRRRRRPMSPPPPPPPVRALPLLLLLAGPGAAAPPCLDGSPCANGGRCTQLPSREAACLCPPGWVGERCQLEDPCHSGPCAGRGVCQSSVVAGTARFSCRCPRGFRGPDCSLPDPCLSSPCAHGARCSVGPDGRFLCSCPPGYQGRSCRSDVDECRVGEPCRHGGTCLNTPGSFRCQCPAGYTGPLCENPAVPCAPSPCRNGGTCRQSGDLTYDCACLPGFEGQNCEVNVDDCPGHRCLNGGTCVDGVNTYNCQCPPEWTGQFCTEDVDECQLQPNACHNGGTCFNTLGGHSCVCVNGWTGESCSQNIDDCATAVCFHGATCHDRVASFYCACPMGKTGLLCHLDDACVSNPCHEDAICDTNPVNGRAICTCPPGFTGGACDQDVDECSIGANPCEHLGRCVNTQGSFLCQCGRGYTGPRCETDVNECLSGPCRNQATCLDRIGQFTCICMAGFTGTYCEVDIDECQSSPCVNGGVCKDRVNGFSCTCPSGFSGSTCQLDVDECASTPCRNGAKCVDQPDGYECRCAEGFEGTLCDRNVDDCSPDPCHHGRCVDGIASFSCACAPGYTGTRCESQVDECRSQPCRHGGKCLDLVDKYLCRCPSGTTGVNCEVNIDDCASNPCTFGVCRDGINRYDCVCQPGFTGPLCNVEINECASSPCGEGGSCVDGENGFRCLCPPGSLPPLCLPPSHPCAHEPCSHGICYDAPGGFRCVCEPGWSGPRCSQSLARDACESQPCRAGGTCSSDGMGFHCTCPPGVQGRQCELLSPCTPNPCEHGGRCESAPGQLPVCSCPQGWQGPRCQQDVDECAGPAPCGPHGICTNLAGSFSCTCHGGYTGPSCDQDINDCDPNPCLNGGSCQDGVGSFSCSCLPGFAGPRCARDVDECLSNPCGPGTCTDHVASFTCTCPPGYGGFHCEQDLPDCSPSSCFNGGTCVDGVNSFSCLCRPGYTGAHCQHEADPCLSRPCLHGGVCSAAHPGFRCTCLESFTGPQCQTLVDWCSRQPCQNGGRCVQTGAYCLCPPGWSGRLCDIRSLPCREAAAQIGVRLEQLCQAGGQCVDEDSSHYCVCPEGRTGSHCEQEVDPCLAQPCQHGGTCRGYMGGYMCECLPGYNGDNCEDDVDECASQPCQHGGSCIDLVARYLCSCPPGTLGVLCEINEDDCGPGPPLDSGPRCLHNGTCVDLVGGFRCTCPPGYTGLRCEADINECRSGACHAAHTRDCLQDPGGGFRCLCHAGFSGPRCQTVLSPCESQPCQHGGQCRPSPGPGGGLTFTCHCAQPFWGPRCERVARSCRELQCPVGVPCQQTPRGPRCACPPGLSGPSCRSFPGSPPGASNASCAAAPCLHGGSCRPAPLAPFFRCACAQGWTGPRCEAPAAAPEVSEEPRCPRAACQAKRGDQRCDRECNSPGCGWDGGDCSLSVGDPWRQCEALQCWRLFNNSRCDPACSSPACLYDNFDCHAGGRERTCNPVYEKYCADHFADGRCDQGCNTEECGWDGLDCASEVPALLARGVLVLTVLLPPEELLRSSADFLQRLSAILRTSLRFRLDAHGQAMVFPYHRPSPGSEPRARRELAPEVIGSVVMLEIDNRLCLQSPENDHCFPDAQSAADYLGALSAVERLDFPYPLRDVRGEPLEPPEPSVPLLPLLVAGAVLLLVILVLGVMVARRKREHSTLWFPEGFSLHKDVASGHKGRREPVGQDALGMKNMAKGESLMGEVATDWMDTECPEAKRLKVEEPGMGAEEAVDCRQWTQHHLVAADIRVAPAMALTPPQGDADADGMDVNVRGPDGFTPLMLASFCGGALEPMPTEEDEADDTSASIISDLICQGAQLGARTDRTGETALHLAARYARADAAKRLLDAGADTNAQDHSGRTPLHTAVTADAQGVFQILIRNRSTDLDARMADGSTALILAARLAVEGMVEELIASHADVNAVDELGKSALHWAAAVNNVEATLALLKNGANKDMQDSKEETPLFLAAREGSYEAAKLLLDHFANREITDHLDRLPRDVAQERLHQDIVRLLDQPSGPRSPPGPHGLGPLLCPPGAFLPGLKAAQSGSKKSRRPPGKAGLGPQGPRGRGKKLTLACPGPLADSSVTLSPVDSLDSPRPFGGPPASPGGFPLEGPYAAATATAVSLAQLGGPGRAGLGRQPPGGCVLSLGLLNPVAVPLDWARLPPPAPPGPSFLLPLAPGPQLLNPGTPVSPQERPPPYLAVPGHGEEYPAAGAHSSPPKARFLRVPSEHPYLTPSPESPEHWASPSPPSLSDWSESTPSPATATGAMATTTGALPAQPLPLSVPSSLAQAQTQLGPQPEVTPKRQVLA
# [10] = small-molecule microarray binders of probe aEGFR, primary screen, biochemical, biotinylated probe, 635/667 nm fluorescence (AID 1097); conditions: higher = more signal;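 also: probe is a biotinylated anti-EGFR antibody binding compounds printed on slides; score combines fluorescence near 667 nm and signal to noise of each spot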
# [11] = system: Plasmodium falciparum Sir2 (PF13_0152, Sir2A); experiment: pfSir2 binders on small-molecule microarrays, primary screen, biochemical, small-molecule microarray, 635 nm fluorescence (AID 1098); conditions: small-molecule microarray binding, fluorescence 635 nm; higher = more signal;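 also: score merges spot fluorescence intensity with its signal-to-noise ratio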
# [12] = small-molecule microarray binders of probe aDKK1, primary screen, biochemical, biotinylated probe, 635/667 nm fluorescence (AID 1099); conditions: higher = more signal;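 also: score merges 667nm spot fluorescence with signal to noise across triplicate slides; reference of the scale not given here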
# [13] = small-molecule microarray binders of probe aCHRDL2, primary screen, biochemical, biotinylated probe, 635/667 nm fluorescence (AID 1100); conditions: higher = more signal
# [14] = splicing luciferase reporter signal modulators, primary screen, spliceosome inhibition project, cell-based, HEK293, splice +/- reporter (AID 1101); conditions: luminescence, 24 h, higher = more signal, called active from +8 up or from −8 down;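 also: HEK293 cells carrying a splicing-competent luciferase reporter gene; test concentration not given here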
# [15] = biological target: Fibroblast growth factor 10 (Homo sapiens) (UniProt O15520); experiment: FGF10 binders on small-molecule microarrays, primary screen, biochemical, small-molecule microarray, 635 nm fluorescence (AID 1102); conditions: FGF10 binding, fluorescence 635 nm, higher = more signal
# Chain of Fibroblast growth factor 10 (Homo sapiens) (O15520 whole entry, looked up): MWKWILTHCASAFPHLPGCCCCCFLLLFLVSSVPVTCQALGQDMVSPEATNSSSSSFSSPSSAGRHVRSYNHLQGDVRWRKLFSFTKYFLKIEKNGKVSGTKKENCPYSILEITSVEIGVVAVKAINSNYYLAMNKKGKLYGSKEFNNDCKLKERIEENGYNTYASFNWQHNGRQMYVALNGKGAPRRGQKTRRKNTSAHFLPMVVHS
# [16] = system: glycogen synthase kinase-3 (GSK3A per assay name; protocol says GSK3B); experiment: GSK3 binders on small-molecule microarrays, primary screen, biochemical, small-molecule microarray, 635 nm fluorescence, GSK3A (AID 1103); conditions: small-molecule microarray binding, fluorescence 635 nm; higher = more signal; also: the record names both GSK3A and GSK3B
# [17] = biological target: Epidermal growth factor receptor (Homo sapiens) (UniProt P00533); experiment: EGFR binders on small-molecule microarrays, primary screen, biochemical, small-molecule microarray, 635 nm fluorescence (AID 1104); conditions: EGFR binding, higher = more signal;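 also: score merges 667 nm emission intensity with spot signal to noise over triplicate slides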
# Chain of Epidermal growth factor receptor (Homo sapiens) (P00533 whole entry, looked up): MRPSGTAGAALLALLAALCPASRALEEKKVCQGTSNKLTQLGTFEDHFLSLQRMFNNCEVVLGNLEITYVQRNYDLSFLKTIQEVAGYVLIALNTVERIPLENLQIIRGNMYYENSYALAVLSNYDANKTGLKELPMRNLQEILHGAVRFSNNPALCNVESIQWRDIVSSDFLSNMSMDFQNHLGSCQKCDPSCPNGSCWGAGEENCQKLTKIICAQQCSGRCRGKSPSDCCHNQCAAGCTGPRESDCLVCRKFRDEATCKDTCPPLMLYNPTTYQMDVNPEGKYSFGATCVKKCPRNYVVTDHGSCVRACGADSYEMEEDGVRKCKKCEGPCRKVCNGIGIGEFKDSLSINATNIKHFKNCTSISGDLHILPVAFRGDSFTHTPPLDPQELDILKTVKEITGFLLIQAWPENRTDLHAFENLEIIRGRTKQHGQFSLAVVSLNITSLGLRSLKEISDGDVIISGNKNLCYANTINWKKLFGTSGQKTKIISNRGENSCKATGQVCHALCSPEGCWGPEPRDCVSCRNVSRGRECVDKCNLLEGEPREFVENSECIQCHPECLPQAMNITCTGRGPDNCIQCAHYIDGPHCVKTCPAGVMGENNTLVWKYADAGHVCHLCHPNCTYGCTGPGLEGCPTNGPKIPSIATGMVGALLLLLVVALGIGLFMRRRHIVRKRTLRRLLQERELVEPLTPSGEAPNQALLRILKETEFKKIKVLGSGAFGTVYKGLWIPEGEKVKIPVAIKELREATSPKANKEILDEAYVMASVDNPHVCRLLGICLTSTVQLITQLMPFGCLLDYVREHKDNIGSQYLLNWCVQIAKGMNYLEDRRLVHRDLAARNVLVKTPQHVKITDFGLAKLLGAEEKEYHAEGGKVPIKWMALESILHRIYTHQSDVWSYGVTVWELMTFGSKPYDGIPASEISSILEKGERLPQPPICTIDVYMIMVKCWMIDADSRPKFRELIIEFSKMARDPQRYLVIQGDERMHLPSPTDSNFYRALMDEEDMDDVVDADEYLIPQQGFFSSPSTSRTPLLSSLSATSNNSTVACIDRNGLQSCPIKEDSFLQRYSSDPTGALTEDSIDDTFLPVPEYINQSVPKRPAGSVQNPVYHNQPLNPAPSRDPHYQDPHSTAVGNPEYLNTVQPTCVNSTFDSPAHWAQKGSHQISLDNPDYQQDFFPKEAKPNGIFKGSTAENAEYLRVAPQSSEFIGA
# [18] = biological target: Follistatin-related protein 3 (Homo sapiens) (UniProt O95633); experiment: FSTL3 binders on small-molecule microarrays, primary screen, biochemical, small-molecule microarray, 635 nm fluorescence (AID 1105); conditions: FSTL3 binding, higher = more signal;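 also: score merges emission near 667 nm and signal to noise per printed spot across three slides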
# Chain of Follistatin-related protein 3 (Homo sapiens) (O95633 whole entry, looked up): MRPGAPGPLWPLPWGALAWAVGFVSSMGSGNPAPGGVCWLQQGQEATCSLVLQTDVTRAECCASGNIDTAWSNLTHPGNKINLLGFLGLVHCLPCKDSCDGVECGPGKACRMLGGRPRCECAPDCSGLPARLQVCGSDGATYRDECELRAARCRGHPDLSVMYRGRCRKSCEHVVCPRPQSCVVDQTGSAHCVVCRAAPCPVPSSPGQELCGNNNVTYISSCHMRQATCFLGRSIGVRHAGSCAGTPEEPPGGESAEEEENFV
# [19] = biological target: Dickkopf-related protein 1 (Homo sapiens) (UniProt O94907); experiment: DKK1 binders on small-molecule microarrays, primary screen, biochemical, small-molecule microarray, 635 nm fluorescence scan (AID 1106); conditions: DKK1 binding, higher = more signal;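 also: score merges emission near 667 nm with signal to noise over three replicate slides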
# Chain of Dickkopf-related protein 1 (Homo sapiens) (O94907 whole entry, looked up): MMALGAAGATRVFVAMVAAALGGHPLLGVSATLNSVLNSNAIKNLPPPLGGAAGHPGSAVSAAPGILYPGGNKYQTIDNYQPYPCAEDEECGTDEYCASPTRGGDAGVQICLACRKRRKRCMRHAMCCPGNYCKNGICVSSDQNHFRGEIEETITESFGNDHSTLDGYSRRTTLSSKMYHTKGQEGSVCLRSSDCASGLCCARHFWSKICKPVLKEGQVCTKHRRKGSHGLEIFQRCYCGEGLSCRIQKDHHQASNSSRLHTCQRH
# [20] = system: Inhibin beta A chain (activin A); experiment: INHBA (activin A) binders on microarrays, primary screen, biochemical, small-molecule microarray, 635 nm fluorescence scan (AID 1107); conditions: small-molecule microarray binding, higher = more signal;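 also: mouse activin A protein probed at 4.33 µg/mL on printed slides; score merges bound-protein fluorescence near 667 nm with spot signal-to-noise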
Compound,composite z-score [1],z-score [2],z-score [3],z-score [4],composite z-score [5],z-score [6],composite z-score [7],composite z-score [8],composite z-score [9],composite z-score [10],composite z-score [11],composite z-score [12],composite z-score [13],z-score [14],composite z-score [15],composite z-score [16],composite z-score [17],composite z-score [18],composite z-score [19],composite z-score [20]
CN1C(=O)[C@]2(CCS(=O)(=O)c3ccccc3)N=C(c3ccc(OCCCO)cc3)O[C@@H]2c2ccccc21,1.54,0.921 (inactive),-0.895 (inactive),3.62 (inactive),3.41,-0.532 (inactive),-0.0271,0.804,1.12,-0.168,1.38,0.0991,0.89,-0.674 (inactive),0.458,1.33,-0.0528,0.669,0.367,0.3
COCCOC(=O)N1C(=O)[C@@]2(c3cc(C#CCC(C(=O)OC)C(=O)OC)ccc31)[C@H](C(=O)N1CCCCCCC1)[C@H]1C(=O)O[C@H](c3ccccc3)[C@H](c3ccccc3)N1[C@@H]2c1ccccc1OCCO,1.56,0.917 (inactive),-1.08 (inactive),3.51 (inactive),2.88,0.858 (inactive),1.82,1.82,1.14,1.06,1.61,2.62,1.59,-0.815 (inactive),0.547,1.32,0.893,1.67,0.987,1.96
COC(=O)c1c(CC[C@@H](CO)NC(=O)N[C@@H](Cc2ccccc2)Cn2cc(-c3cncn3C)nn2)oc(C(C)=O)c1C(=O)OC,1.51,0.268 (inactive),-0.0536 (inactive),-0.131 (inactive),2.99,0.916 (inactive),-0.215,0.801,0.912,-0.142,0.942,-0.193,-0.192,-1.71 (inactive),0.481,0.352,-0.913,0.367,-0.376,-0.721
COCCOC(=O)N1C(=O)[C@@]2(c3cc(C#CC4(O)CCCCCC4)ccc31)[C@H](c1ccc(OCCO)cc1)N1[C@H](c3ccccc3)[C@H](c3ccccc3)OC(=O)[C@H]1[C@@H]2C(=O)N1CCCCCCC1,1.55,1.42 (inactive),0.598 (inactive),3.68 (inactive),3.09,0.436 (inactive),1.15,1.82,1.11,0.753,1.74,1.63,0.965,-1.55 (inactive),1.35,1.32,0.825,1.51,0.988,1.74
COCCCNC(=O)[C@@H]1c2ccccc2C(=O)N(C2CCCCC2)[C@H]1c1ccc(CO)cc1,-0.158,-0.0916 (inactive),-0.769 (inactive),-0.285 (inactive),2.86,0.216 (inactive),-0.018,-0.597,-0.47,-0.257,1.2,0.164,0.864,0.0373 (inactive),-0.779,-1.82,-1.22,-0.849,-1.54,-0.0501
